Experimental data published in PubChem BioAssay (NCATS).
Values joined by “and” are separate entries in the source; they are usually repeats but may differ in a detail not shown here. Equal values may be shown once. Values without a mark were called inactive. Active and inactive are the calls of the source. The rule behind the calls is not given here.

Assays:
[1] = biological target: Nuclear receptor subfamily 1 group I member 2 (Rattus norvegicus) (UniProt Q9R1A7); assay: qHTS assay for small molecule activators of the rat pregnane X receptor (rPXR) signaling pathway (AID 651751); details: rPXR reporter cells, luciferase (One-Glo), 24 h
[2] = qHTS assay for small molecule activators of the human pregnane X receptor (PXR) signaling pathway (AID 720659); details: DPX-2 HepG2 CYP3A4-luciferase, 24 h; series mostly up to 92.3 µM
Note: 0% is about no effect.

Chain of Nuclear receptor subfamily 1 group I member 2 (Rattus norvegicus) (Q9R1A7 whole entry, looked up): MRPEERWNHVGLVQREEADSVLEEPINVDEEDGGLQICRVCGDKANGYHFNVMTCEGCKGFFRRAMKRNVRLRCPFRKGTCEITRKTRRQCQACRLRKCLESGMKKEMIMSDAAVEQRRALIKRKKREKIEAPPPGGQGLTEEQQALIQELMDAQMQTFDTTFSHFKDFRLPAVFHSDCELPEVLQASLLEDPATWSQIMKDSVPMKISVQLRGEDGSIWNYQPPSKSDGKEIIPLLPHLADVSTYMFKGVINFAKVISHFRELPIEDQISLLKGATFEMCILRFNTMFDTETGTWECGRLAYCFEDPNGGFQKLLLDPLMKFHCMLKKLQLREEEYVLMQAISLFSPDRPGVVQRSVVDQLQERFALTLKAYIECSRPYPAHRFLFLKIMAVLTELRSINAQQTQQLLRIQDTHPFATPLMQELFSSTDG

| Compound | max response [1] | outcome [2] |
| --- | --- | --- |
| OC(Cn1cncn1)(Cn1cncn1)c1ccc(F)cc1F | 4.95% | – |
| S=P(N1CC1)(N1CC1)N1CC1 | 2.63% | – |
| Nc1nc(N)c2nc(CNc3ccc(C(=O)NC(CCC(=O)O)C(=O)O)cc3)cnc2n1 (centres undefined) | -7.99% | inactive |
| Cc1ncc([N+](=O)[O-])n1CCO | 6.53% | inactive |
| CCc1cc(C(N)=S)ccn1 | 7.13% and -2.63% | – |
| NC(N)=NC(N)=NCCc1ccccc1 | – | inactive |
| N=C(N)c1ccc(OCCCCCOc2ccc(C(=N)N)cc2)cc1 | – | inactive |
| O=C(O)c1cc(=O)[nH]c(=O)[nH]1 | -3.54% | inactive |
| CN(C)c1ccc(C(=C2C=CC(=[N+](C)C)C=C2)c2ccc(N(C)C)cc2)cc1 | – | inactive |
| Cc1noc(NS(=O)(=O)c2ccc(N)cc2)c1C | – | inactive |
| Cc1ccnc2c1NC(=O)c1cccnc1N2C1CC1 | -6.61% | inactive |
| COc1ccc2cc3[n+](cc2c1OC)CCc1cc2c(cc1-3)OCO2 | 6.2% | inactive |
| NNC(=O)c1ccncc1 | 6.47% | inactive |
| CC1=NN(c2ccccc2)C(=O)C1 | 3.89% and 0.779% | – |
| Cc1nnc(NS(=O)(=O)c2ccc(N)cc2)s1 | -0.291% | inactive |
| O=C(N[C@H](CO)[C@H](O)c1ccc([N+](=O)[O-])cc1)C(Cl)Cl | -5.66% and -3.04% | – |
| CC(=O)CC(c1ccccc1)c1c(O)c2ccccc2oc1=O (centres undefined) | 2.18% | inactive |
| Cc1cc(NS(=O)(=O)c2ccc(N)cc2)no1 | 3.86% | inactive |
| N[C@@H](Cc1ccc(O)c(O)c1)C(=O)O | -10% | inactive |
